Test results from PubChem BioAssay AID1159580 (chemical genetic matrix, 2015).
Several values for one entry are separate records, joined by “and”; a condition that tells them apart may be missing. Equal entries are not always repeated. In all, about 5,500 compounds went through this assay and about 2,000 (36%) were called active. Not shown: some 18% with an inconclusive outcome. Cut-off read from the data, not from the text of the source: active = normalized growth mostly below about 0.91 (no sharp cut-off); inconclusive = no clear call, values can overlap the other calls; inactive = mostly above about 0.92. The list shows a part of the results.

Test: chemical genetic growth profiling, strain panel (AID 1159580);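 note: tested at 20 µM; growth read once vehicle control cultures reached saturation at 30 °C; 1 = growth at the plate median or of vehicle wells; lower values mean less growth of the strain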
Conditions: growth OD
[1] = S. cerevisiae deletion strains, locus YAL013W, strain DEP1, hits give low values
[2] = S. cerevisiae deletion strains, locus YBR229C, strain ROT2, hits give low values
[3] = S. cerevisiae deletion strains, locus YDL101C, strain DUN1, hits give low values
[4] = S. cerevisiae deletion strains, locus YDR150W, strain NUM1, hits give low values
[5] = S. cerevisiae deletion strains, locus YEL061C, strain CIN8, hits give low values
[6] = S. cerevisiae deletion strains, locus YGR078C, strain PAC10, hits give low values
[7] = S. cerevisiae deletion strains, locus YGR229C, strain SMI1, hits give low values
[8] = S. cerevisiae deletion strains, locus YHR030C, strain SLT2, hits give low values
[9] = S. cerevisiae deletion strains, locus YJR043C, strain POL32, hits give low values
[10] = S. cerevisiae deletion strains, locus YJR075W, strain HOC1, hits give low values
[11] = S. cerevisiae deletion strains, locus YLR039C, strain RIC1, hits give low values
[12] = S. cerevisiae deletion strains, locus YLR262C, strain YPT6, hits give low values
[13] = S. cerevisiae deletion strains, locus YMR263W, strain SAP30, hits give low values
[14] = S. cerevisiae deletion strains, locus YMR307W, strain GAS1, hits give low values
[15] = S. cerevisiae deletion strains, locus YNL153C, strain GIM3, hits give low values
[16] = S. cerevisiae deletion strains, locus YNL322C, strain KRE1, hits give low values
[17] = S. cerevisiae deletion strains, locus YOL006C, strain TOP1, hits give low values
[18] = S. cerevisiae deletion strains, locus YPL055C, strain LGE1, hits give low values
[19] = S. cerevisiae deletion strains, locus YPL241C, strain CIN2, hits give low values
[20] = S. cerevisiae strains, strain wild type, hits give low values
[21] = S. cerevisiae deletion strains, locus YHR079C, strain IRE1, hits give low values
[22] = S. cerevisiae deletion strains, locus YJL095W, strain BCK1, hits give low values
[23] = S. cerevisiae deletion strains, locus YJR066W, strain TOR1, hits give low values
[24] = S. cerevisiae deletion strains, locus YLR113W, strain HOG1, hits give low values
[25] = S. cerevisiae deletion strains, locus YNL183C, strain NPR1, hits give low values
[26] = S. cerevisiae deletion strains, locus YOR231W, strain MKK1, hits give low values
[27] = S. cerevisiae deletion strains, locus YPL256C, strain CLN2, hits give low values

Measured: normalized growth

Cc1c(-c2csc(-c3ccc(Cl)cc3)n2)sc2ccc(Cl)cc12
inactive: [1] 1.03 | [2] 1.03 | [3] 1.05 | [4] 1.01 | [5] 0.996 | [6] 1.04 | [7] 1.03 | [8] 1.07 | S. cerevisiae deletion strains, locus YHR087W, strain rtc3, hits give low values 1.03 | [9] 1.04 | [10] 1.02 | [11] 1.07 | S. cerevisiae deletion strains, locus YLR058C, strain SHM2 (second series), hits give low values 1.05 | S. cerevisiae deletion strains, locus YLR085C, strain ARP6, hits give low values 1.05 | [12] 1.09 | S. cerevisiae deletion strains, locus YML094W, strain GIM5, hits give low values 1.04 | S. cerevisiae deletion strains, locus YMR219W, strain ESC1, hits give low values 1.04 | [13] 1.02 | [14] 1.07 | [15] 1.02 | S. cerevisiae deletion strains, locus YNL298W, strain CLA4 (second series), hits give low values 1.09 | [16] 1.04 | S. cerevisiae deletion strains, locus YNR030W, strain Alg12, hits give low values 1.04 | [17] 1.1 | [18] 0.999 | [19] 1.03 | S. cerevisiae deletion strains, locus YPR135W, strain CTF4, hits give low values 1.07 | [20] 1.04

O[C@@H]1[C@H](O)CO[C@H]1O
inactive: [8] 0.995 | [21] 0.997 | [22] 1.01 | [23] 0.945 | [24] 1 | [25] 0.965 | [26] 0.992 | [27] 0.988

O[C@H]1[C@H](O)[C@@H](O)C2OC[C@H]1O2
inactive: [1] 1 | S. cerevisiae deletion strains, locus YBR021W, strain FUR4, hits give low values 1.03 | [2] 0.961 | S. cerevisiae deletion strains, locus YCL029C, strain bik1, hits give low values 0.986 | S. cerevisiae deletion strains, locus YDL035C, strain GPR1, hits give low values 0.986 | S. cerevisiae deletion strains, locus YDL074C, strain BRE1, hits give low values 0.929 | [3] 0.943 | S. cerevisiae deletion strains, locus YDL134C, strain PPH21, hits give low values 0.99 | S. cerevisiae deletion strains, locus YDL192W, strain arf1, hits give low values 0.986 | S. cerevisiae deletion strains, locus YDR101C, strain arx1, hits give low values 0.994 | [4] 0.992 | S. cerevisiae deletion strains, locus YDR162C, strain NBP2, hits give low values 0.918 | S. cerevisiae deletion strains, locus YDR318W, strain mcm21, hits give low values 0.998 | S. cerevisiae deletion strains, locus YDR388W, hits give low values 0.992 | S. cerevisiae deletion strains, locus YDR502C, strain sam2, hits give low values 0.983 | [5] 0.986 | S. cerevisiae deletion strains, locus YER110C, hits give low values 0.983 | S. cerevisiae deletion strains, locus YER155C, strain BEM2, hits give low values 0.988 | S. cerevisiae deletion strains, locus YER167W, strain BCK2, hits give low values 1 | S. cerevisiae deletion strains, locus YGL078C, strain dbp3, hits give low values 0.987 | S. cerevisiae deletion strains, locus YGL086W, strain mad1, hits give low values 1 | S. cerevisiae deletion strains, locus YGL248W, strain PDE1, hits give low values 0.975 | [6] 0.951 | S. cerevisiae deletion strains, locus YGR135W, strain pre9, hits give low values 0.982 | [7] 0.975 | S. cerevisiae deletion strains, locus YGR252W, strain gcn5, hits give low values 1 | [8] 1 and 0.967 | S. cerevisiae deletion strains, locus YHR079C, strain IRE1 (second series), hits give low values 0.999 | [21] 0.967 | S. cerevisiae deletion strains, locus YHR094C, strain hxt1, hits give low values 1 | S. cerevisiae deletion strains, locus YHR129C, strain ARP1, hits give low values 0.993 | S. cerevisiae deletion strains, locus YHR200W, strain rpn10, hits give low values 0.992 | S. cerevisiae deletion strains, locus YIL066C, strain RNR3, hits give low values 0.98 | S. cerevisiae deletion strains, locus YIL073C, strain SPO22, hits give low values 1.01 | S. cerevisiae deletion strains, locus YIL125W, strain kgd1, hits give low values 0.988 | S. cerevisiae deletion strains, locus YIR030C, strain dcg1, hits give low values 0.983 | [22] 0.98 and 0.977 | S. cerevisiae deletion strains, locus YJL134W, strain LCB3, hits give low values 0.984 | S. cerevisiae deletion strains, locus YJL168C, strain set2, hits give low values 0.982 | S. cerevisiae deletion strains, locus YJL187C, strain SWE1 (second series), hits give low values 0.972 | [9] 0.999 | [23] 0.919 | [10] 0.936 | S. cerevisiae deletion strains, locus YKL009W, strain mrt4, hits give low values 0.977 | S. cerevisiae deletion strains, locus YKL068W, hits give low values 0.982 | S. cerevisiae deletion strains, locus YKL085W, strain MDH1 (second series), hits give low values 1.02 | S. cerevisiae deletion strains, locus YKL085W, strain MDH1, hits give low values 1.02 | S. cerevisiae deletion strains, locus YKL190W, strain CNB1, hits give low values 0.98 | S. cerevisiae deletion strains, locus YKR001C, strain vps1, hits give low values 0.998 | [11] 0.968 | S. cerevisiae deletion strains, locus YLR058C, strain SHM2, hits give low values 0.972 | S. cerevisiae deletion strains, locus YLR102C, strain apc9, hits give low values 0.984 | [24] 0.999 | [12] 0.935 | S. cerevisiae deletion strains, locus YLR268W, strain sec22, hits give low values 0.963 | S. cerevisiae deletion strains, locus YLR330W, strain CHS5, hits give low values 0.988 | S. cerevisiae deletion strains, locus YLR342W, strain FKS1 (second series), hits give low values 1.04 | S. cerevisiae deletion strains, locus YLR371W, strain rom2, hits give low values 0.938 | S. cerevisiae deletion strains, locus YLR418C, strain cdc73, hits give low values 0.961 | S. cerevisiae deletion strains, locus YML016C, strain PPZ1, hits give low values 0.983 | S. cerevisiae deletion strains, locus YML032C, strain rad52, hits give low values 1 | S. cerevisiae deletion strains, locus YML124C, strain tub3, hits give low values 0.992 | S. cerevisiae deletion strains, locus YMR078C, strain ctf18, hits give low values 0.987 | S. cerevisiae deletion strains, locus YMR223W, strain ubp8, hits give low values 1.01 | [13] 0.94 | [14] 1.04 | S. cerevisiae deletion strains, locus YNL067W, strain RPL9B, hits give low values 0.951 | S. cerevisiae deletion strains, locus YNL128W, strain TEP1, hits give low values 0.926 | [15] 0.97 | [25] 0.905 | S. cerevisiae deletion strains, locus YNL233W, strain BNI4, hits give low values 0.978 | S. cerevisiae deletion strains, locus YNL250W, strain rad50, hits give low values 0.992 | S. cerevisiae deletion strains, locus YNL271C, strain bni1, hits give low values 0.984 | S. cerevisiae deletion strains, locus YNL298W, strain CLA4, hits give low values 1 | S. cerevisiae deletion strains, locus YNL307C, strain MCK1, hits give low values 1 | [16] 0.967 | S. cerevisiae deletion strains, locus YNR052C, strain pop2, hits give low values 0.978 | [17] 0.935 | S. cerevisiae deletion strains, locus YOL012C, strain htz1 0.683 | S. cerevisiae deletion strains, locus YOL147C, strain pex11, hits give low values 0.997 | S. cerevisiae deletion strains, locus YOR061W, strain CKA2, hits give low values 0.952 | S. cerevisiae deletion strains, locus YOR069W, strain VPS5, hits give low values 0.99 | S. cerevisiae deletion strains, locus YOR136W, strain idh2, hits give low values 0.99 | S. cerevisiae deletion strains, locus YOR144C, strain elg1, hits give low values 0.983 | S. cerevisiae deletion strains, locus YOR184W, strain ser1, hits give low values 1.01 | [26] 0.98 | S. cerevisiae deletion strains, locus YOR316C, strain cot1, hits give low values 0.977 | [18] 0.931 | [19] 0.983 | [27] 0.972 | S. cerevisiae deletion strains, locus YPR119W, strain clb2, hits give low values 0.992 | S. cerevisiae deletion strains, locus YPR141C, strain kar3, hits give low values 0.969 | S. cerevisiae deletion strains, locus YPR163C, strain tif3, hits give low values 0.995 | S. cerevisiae deletion strains, locus YPR167C, strain met16, hits give low values 0.972 | S. cerevisiae deletion strains, strain wtn01, hits give low values 0.943 | [20] 1.01
active: S. cerevisiae deletion strains, locus YDL185W, strain tfp1, hits give low values 0.901
